# In PubChem BioAssay (Tox21):
# Values joined by “and” are separate entries in the source; they are usually repeats but may differ in a detail not shown here. Equal entries are not always repeated. Inconclusive results are not listed. Entries that show only a call come without a potency. Where a structure was tested more than once in an assay, its records may differ in their call. Active and inactive are the calls of the source. Unless noted, calls follow the shape of the dose curve; as a rule, active = well fitted curve in the direction sought with a large enough effect in the repeat runs; inconclusive = weak or mixed curves; inactive = no such curve, though single readings can be large; an effect the other way counts as inactive or inconclusive.
# Key:
# [1] = qHTS assay to identify small molecule antagonists of the androgen receptor (AR) signaling pathway using the MDA cell line in the presence of 0.5 nM R1881 - cell viability counter screen (AID 1259242); also: nearly all actives have a fitted effect of over 45% in size; also: potency is read from the fitted curve at half-maximal effect
# In short: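 qHTS format. MDA-kb2 (MMTV-luc, AR/GR responsive) + cpd + 0.5 nM R1881 final, 16 hr 37C/0% CO2 → CellTiter-Fluor 30 min → fluorescence intensity.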
# [2] = molecular target: Estrogen receptor (Homo sapiens) (UniProt P03372); assay: qHTS assay to identify small molecule antagonists of the estrogen receptor alpha (ER-alpha) signaling pathway using the BG1 cell line in the presence of 0.1 nM 17-beta-estradiol (AID 1259244); also: nearly all actives have a fitted effect of over 50% in size; also: potency is read from the fitted curve at half-maximal effect
# In short: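 Reporter is a stably transfected luciferase under four estrogen responsive elements in VM7Luc4E2 cells expressing native full-length ER-alpha; inhibition of 0.1 nM (final) 17beta-estradiol-driven signal over 22 h is read by luminescence.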
# [3] = qHTS assay to identify small molecule phospholipidosis (PLD) inducers (AID 1259344; active = well fitted curve in the direction sought with a large enough effect; an effect the other way counts as inactive or inconclusive)
# In short: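 Read-out is LipidTOX Red fluorescence (ex 595/em 615) imaged in HepG2 cells after 24 h compound exposure at 37 C, with Hoechst nuclear counterstain (ex 352/em 461) allowing per-cell normalisation.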
# [4] = qHTS assay to identify small molecule HDAC inhibitors (AID 1259364); also: potency is read from the fitted curve at half-maximal effect;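 also: wild-type HCT-116 cells with endogenous class I/II HDAC activity; nearly all actives have a fitted effect of over 45% in size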
# In short: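 Quantitative high-throughput format: overnight-seeded HCT-116 cells got compounds for 2 hr at 37C; HDAC-Glo I/II reagent added, 30 min RT, luminescence measured.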
# [5] = qHTS assay to identify small molecule HDAC inhibitors - cell viability counter screen (AID 1259365); also: series mostly up to about 92 µM; nearly all actives have a fitted effect of over 50% in size
# In short: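 Following a 2hr exposure of overnight-plated wild-type HCT-116 cells to DMSO-delivered compounds, CellTiter-Glo was added and luminescence recorded after 30min at room temperature.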
# [6] = qHTS assay to identify small molecule agonists of the sonic hedgehog signaling (Shh) pathway - cell viability counter screen (AID 1259366); also: nearly all actives have a fitted effect of over 50% in size; also: potency is read from the fitted curve at half-maximal effect
# In short: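 After a 4hr attachment at 37C, NIH/3T3 cells bearing an integrated Gli1-driven luciferase reporter were dosed with compounds. Treatment lasted 24hr, with the final hour including CellTiter-Fluor for a fluorescence viability measurement.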
# [7] = qHTS assay to identify small molecule agonists of the sonic hedgehog signaling (Shh) pathway (AID 1259368; calls by dose curve; also: nearly all actives have a fitted effect of over 15% in size; also: potency is read from the fitted curve at half-maximal effect)
# In short: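 Quantitative high-throughput format using a Gli1-driven firefly luciferase reporter line derived from NIH/3T3 cells. After a 24 hr compound treatment at 37 C and 5% CO2, luminescence reported Gli1 response element activity.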
# [8] = molecular target: Androgen receptor (Homo sapiens) (UniProt P10275); assay: qHTS assay to identify small molecule antagonists of the androgen receptor (AR) signaling pathway using the MDA cell line in the presence of 0.5 nM R1881 (AID 1259243); also: nearly all actives have a fitted effect of over 50% in size; also: potency is read from the fitted curve at half-maximal effect
# In short: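 Antagonist mode quantitative HTS in MDA-kb2 MMTV-luciferase cells, agonist R1881 at 0.5 nM final, 16 hr exposure at 37C and 0% CO2, luminescent detection.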
# [9] = qHTS assay to identify small molecule antagonists of the sonic hedgehog signaling (Shh) pathway - cell viability counter screen (AID 1259367); also: nearly all actives have a fitted effect of over 55% in size; also: potency is read from the fitted curve at half-maximal effect
# In short: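 Fluorescence read-out (CellTiter-Fluor, 1 hr at 37C) taken after 23 hr compound treatment of 3T3 Gli1-Luc cells stimulated with conditioned medium. Cells were seeded at 2,000 per well and pre-incubated 4 hr.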
# [10] = qHTS assay to identify small molecule antagonists of the estrogen receptor alpha (ER-alpha) signaling pathway using the BG1 cell line in the presence of 0.1 nM 17-beta-estradiol - cell viability counter screen (AID 1259241); also: nearly all actives have a fitted effect of over 40% in size; also: potency is read from the fitted curve at half-maximal effect
# In short: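 Measures cytotoxicity alongside the ER-alpha antagonist readout: VM7Luc4E2 cells, charcoal-stripped serum, 0.1 nM 17beta-estradiol final, 22 hr compound incubation at 37C, CellTiter-Fluor fluorescence.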
# Sequence of Androgen receptor (Homo sapiens) (P10275 whole entry, looked up): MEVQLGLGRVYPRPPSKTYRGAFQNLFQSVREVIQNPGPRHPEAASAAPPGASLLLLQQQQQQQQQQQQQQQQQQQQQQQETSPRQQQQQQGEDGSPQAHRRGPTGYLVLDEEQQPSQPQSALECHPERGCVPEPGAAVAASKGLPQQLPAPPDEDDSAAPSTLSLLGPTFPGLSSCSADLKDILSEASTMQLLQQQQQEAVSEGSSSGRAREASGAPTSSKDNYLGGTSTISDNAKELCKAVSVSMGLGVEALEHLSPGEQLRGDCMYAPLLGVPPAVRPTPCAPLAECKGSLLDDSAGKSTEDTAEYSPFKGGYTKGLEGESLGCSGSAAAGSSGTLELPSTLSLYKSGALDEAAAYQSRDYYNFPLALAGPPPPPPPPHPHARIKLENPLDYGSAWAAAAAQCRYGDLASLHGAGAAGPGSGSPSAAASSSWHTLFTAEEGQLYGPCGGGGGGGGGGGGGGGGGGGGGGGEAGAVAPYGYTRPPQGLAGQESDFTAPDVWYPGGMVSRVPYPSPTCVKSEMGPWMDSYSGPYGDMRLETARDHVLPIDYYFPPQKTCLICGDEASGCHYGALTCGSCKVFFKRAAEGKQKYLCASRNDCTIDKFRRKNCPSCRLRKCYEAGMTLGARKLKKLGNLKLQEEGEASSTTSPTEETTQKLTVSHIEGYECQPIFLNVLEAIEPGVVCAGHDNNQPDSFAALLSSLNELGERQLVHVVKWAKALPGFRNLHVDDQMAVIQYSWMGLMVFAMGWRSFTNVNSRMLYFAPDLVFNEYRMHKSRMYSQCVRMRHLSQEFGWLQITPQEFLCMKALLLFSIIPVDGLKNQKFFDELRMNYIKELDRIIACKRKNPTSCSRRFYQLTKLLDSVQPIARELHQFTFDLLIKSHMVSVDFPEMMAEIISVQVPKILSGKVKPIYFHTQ
# Sequence of Estrogen receptor (Homo sapiens) (P03372 whole entry, looked up): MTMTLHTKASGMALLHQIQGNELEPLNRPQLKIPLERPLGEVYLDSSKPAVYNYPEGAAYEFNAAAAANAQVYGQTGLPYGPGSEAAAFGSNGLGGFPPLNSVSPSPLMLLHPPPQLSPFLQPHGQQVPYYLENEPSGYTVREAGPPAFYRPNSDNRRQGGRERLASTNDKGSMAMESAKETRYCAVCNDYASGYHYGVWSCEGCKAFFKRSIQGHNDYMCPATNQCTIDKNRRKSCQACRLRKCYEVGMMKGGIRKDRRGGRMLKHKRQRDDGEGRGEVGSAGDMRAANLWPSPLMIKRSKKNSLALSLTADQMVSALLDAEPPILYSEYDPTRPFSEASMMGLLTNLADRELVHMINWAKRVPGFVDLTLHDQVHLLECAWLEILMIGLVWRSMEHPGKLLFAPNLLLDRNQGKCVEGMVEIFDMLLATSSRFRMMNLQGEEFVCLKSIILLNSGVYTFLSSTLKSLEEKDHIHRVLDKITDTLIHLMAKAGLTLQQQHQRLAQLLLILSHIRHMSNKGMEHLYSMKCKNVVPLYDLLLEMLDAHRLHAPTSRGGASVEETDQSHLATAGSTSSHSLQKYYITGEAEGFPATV
Compound,Potency [1],Potency [2],outcome [3],Potency [4],Potency [5],Potency [6],Potency [7],Potency [8],Potency [9],Potency [10],PLD induction [3]
O=[N+]([O-])c1ccc(F)c([N+](=O)[O-])c1,30.9 µM (active),27.6 µM (active),inactive,12.3 µM (active),inactive,24.6 µM (active),inactive,,,,
S=C=NCc1ccccc1,inactive,,,,inactive,inactive,inactive,27.6 µM (active),inactive,,
c1cc2ccc3cccc4ccc(c1)c2c34,inactive,inactive,inactive,inactive,inactive,inactive,inactive,16.1 µM (active),inactive,,
O=C(N[C@H](c1ccccc1)[C@@H]1CN2CCC1CC2)c1c(Cl)ccc(C(F)(F)F)c1Cl,,,,inactive,inactive,39.2 µM (active),inactive,,43.9 µM (active),inactive,
N#CCC#N,inactive,inactive,,inactive,,inactive,,10.9 µM (active),inactive,,
Clc1ccc(C(OCCN2CCCCC2)c2ccccc2)cc1 (configuration not stated),inactive,inactive,inactive,inactive,inactive,inactive,inactive,,inactive,,
Clc1cc(C(Cl)(Cl)Cl)cnc1Cl,,inactive,,inactive,inactive,inactive,inactive,,inactive,inactive,
Clc1cc(Cl)c(Cl)c(Cl)c1,inactive,inactive,,inactive,inactive,inactive,inactive,,inactive,,
COP(=O)(OC)O/C(=C/Cl)c1cc(Cl)c(Cl)cc1Cl,inactive,57.5 µM (active),,inactive,inactive,inactive,inactive,45.7 µM (active),inactive,,
CN(C)c1ccc(N(C)C)cc1,inactive,,,,,24.4 µM (active),24.4 µM (active),,inactive,61.3 µM (active),
C=C(C#N)CCC#N,inactive,,,,,inactive,inactive,,inactive,inactive,
Clc1cccc2ccccc12,inactive,,,,,inactive,inactive,,inactive,inactive,
CCC(C)(NC(=O)c1cc(Cl)c(C)c(Cl)c1)C(=O)CCl (configuration not stated),,inactive,,inactive,inactive,43.5 µM (active),,,21.8 µM (active),,
O=C(O)CC(Cl)C(=O)O (configuration not stated),inactive,,,inactive,,inactive,inactive,,inactive,,
CC(C)(CCl)C(=O)Cl,inactive,,,inactive,inactive,inactive,inactive,,12.2 µM (active),,
N#CCc1ccccc1,inactive,inactive,,inactive,,inactive,inactive,,inactive,,
C=COC(C)=O,inactive,,,inactive,,inactive,inactive,,inactive,,
CC1(C)[C@H](C=C(Cl)Cl)[C@@H]1C(=O)O[C@@H](C#N)c1cccc(Oc2ccccc2)c1,inactive,inactive,,inactive,inactive,inactive,inactive,,inactive,,
CCc1ccc(C(=O)NN(C(=O)c2cc(C)cc(C)c2)C(C)(C)C)cc1,inactive,,,inactive,inactive,2.17 µM (active),inactive,,2.43 µM (active),,
CCBr,inactive,,,inactive,inactive,inactive,inactive,,inactive,,
Cc1c(F)c(F)c(COC(=O)C2C(/C=C(\Cl)C(F)(F)F)C2(C)C)c(F)c1F (configuration not stated),inactive,inactive,,inactive,,inactive,,,inactive,,
N#Cc1cc(I)c(O)c(I)c1,,,,inactive,inactive,,,54.5 µM (active),inactive,,
NNC(=O)c1cccnc1,inactive,inactive,,,inactive,inactive,inactive,,inactive,,
ClCCCCBr,inactive,,,inactive,,,inactive,,inactive,,

Compound,Potency [1],Potency [2],outcome [3],Potency [4],Potency [5],Potency [6],Potency [7],Potency [8],Potency [9],Potency [10],PLD induction [3]
C[C@H]1CNCCc2ccc(Cl)cc21,inactive,,,inactive,inactive,inactive,inactive,,inactive,,0.0663% [at 7.66 µM] (inactive)
CO/N=C(/C(=O)OC)c1ccccc1COc1ccccc1C,,inactive,,inactive,inactive,inactive,inactive,17.2 µM (active),inactive,,
CCOP(=S)(OCC)SCn1nnc2ccccc2c1=O,inactive,48.6 µM (active),,inactive,,inactive,,,inactive,,
CC(c1ccc(O)cc1)(c1ccc(O)cc1)c1ccc(O)cc1,inactive,,,inactive,,61.1 µM (active),inactive,,,,
CCOC(=O)CBr,inactive,,,inactive,inactive,inactive,inactive,,inactive,,
O=C(Nc1ccccc1)Nc1cnns1,inactive,,,30.6 µM (active),inactive,inactive,inactive,,inactive,,
COP(=S)(OC)Oc1ccc([N+](=O)[O-])cc1Cl,,inactive,,,,,inactive,6.86 µM (active),,,
O=C(Nc1ccccc1)Nc1ccnc(Cl)c1,,24.3 µM (active),,4.33 µM (active),inactive,,inactive,43.3 µM (active),,,
CCCCOC(=O)c1ccccc1C(=O)OCc1ccccc1,inactive,,,inactive and 17.2 µM (active),,inactive,inactive,,inactive and 48.6 µM (active),,
CCOc1nc(F)cc2nc(S(=O)(=O)Nc3c(Cl)cccc3Cl)nn12,inactive,,,inactive,,,inactive,,,,
CO/C=C(/C(=O)OC)c1ccccc1COc1cccc(C(F)(F)F)n1,6.85 µM (active),2.17 µM (active),,inactive,inactive,inactive,inactive,,inactive,,
CC(C)(C)c1cc([N+](=O)[O-])cc([N+](=O)[O-])c1O,12.2 µM (active),,,,,21.6 µM (active),inactive,,24.3 µM (active),,
O=NN1CCNCC1,inactive,,,inactive,inactive,inactive,inactive,,inactive,,
CC(C)(C)C(O)C(Oc1ccc(Cl)cc1)n1cncn1 (configuration not stated),inactive,,,inactive,inactive,inactive,inactive,,,,-1.67% [at 3.15 µM] (inactive)
C=CC[C@]1(O)CC[C@H]2[C@@H]3CCC4=CC(=O)CCC4=C3C=C[C@@]21C,,,,inactive,inactive,,inactive,,,,
CC1CC(CC2CCC(N)C(C)C2)CCC1N (configuration not stated),,inactive,,inactive,inactive,,inactive,inactive,,,
Clc1ccc(C2(Cn3cncn3)CC(Br)CO2)c(Cl)c1 (configuration not stated),inactive,68.2 µM (active),,inactive,,,inactive,,inactive,,
CC(=O)c1cc2c(cc1C)C(C)(C)C(C)CC2(C)C (configuration not stated),inactive,,,,inactive,inactive,inactive,,inactive,,
CC(C)(OO)c1ccccc1,inactive,inactive,,,,inactive,inactive,,inactive,,
O=C(CBr)Nc1ccc(Cl)cc1C(=O)c1ccccc1F,inactive,inactive,,inactive,inactive,inactive,inactive,,inactive,,
Nc1ccc([N+](=O)[O-])cc1[N+](=O)[O-],inactive,inactive,,inactive,inactive,,inactive,,inactive,,
O=S(=O)(O)C(F)(F)C(F)(F)C(F)(F)C(F)(F)F,inactive,,,inactive,inactive,inactive,inactive,,inactive,,
C#CCOC(C(=O)OCCN(C)C)(c1ccccc1)c1ccccc1,inactive,,inactive,inactive,,inactive,inactive,,inactive,,
Nc1nc(N)nc(N)n1,inactive,,,inactive,inactive,inactive,inactive,,inactive,,
